# Laboratory results published in the supplement of paper PMC3334620.
# In all, about 33,000 sequences were measured (“E-score (-0.5 to 0.5)”: median about -8e-05, highest 2% from about 0.23 on). Shown is part of a subset that was picked to be rich in the highest values.
# Molecular target: T1, Nrg2 (UniProt P38082)
# T1 sequence: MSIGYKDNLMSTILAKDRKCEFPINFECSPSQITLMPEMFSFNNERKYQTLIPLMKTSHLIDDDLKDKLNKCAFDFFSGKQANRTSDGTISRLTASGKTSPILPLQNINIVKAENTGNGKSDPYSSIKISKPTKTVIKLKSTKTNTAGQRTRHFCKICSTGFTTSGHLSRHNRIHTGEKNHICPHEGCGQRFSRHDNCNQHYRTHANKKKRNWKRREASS
# Experiment: PBM E-score (8-mer binding enrichment) (E-score (-0.5 to 0.5)); higher = stronger / more preferred TF binding
# Conditions: protein concentration: 100 nM; construct: GST-full length
# Procedure, shortened: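 PURExpress in vitro transcription/translation supplied GST-tagged yeast transcription factors, either full-length or DNA-binding domain. Applied at about 100-200 nM to universal all-10-mer Agilent arrays double-stranded by primer extension, the bound protein was detected with fluorescent anti-GST. E-scores, modified Wilcoxon-Mann-Whitney statistics, were given by the Universal PBM Analysis Suite to ungapped eight-base words pooled with their reverse complements after masliner normalisation.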
row,Sequence,PBM E-score
1,CGCAAAAA,0.141
2,CGCCGCTC,0.0612
3,AGTGGTTC,-0.0506
4,TCAACGGA,-0.0313
5,CAAATGAA,-0.0303
6,CGTTGACA,0.00462
7,GGAGACCC,0.076
8,CAAGTTTC,-0.00709
9,AGCACAAC,0.0937
10,AGGGTCAA,0.236
11,ATCCCATA,-0.0872
12,CATCAGGC,-0.00739
13,CACCCTTA,0.147
14,GTCTCTCA,-0.0103
15,ATGAGATC,0.0358
16,ACTCATAT,-0.028
17,AATGGCCA,-0.0344
18,GCGCGCGC,0.415
19,ATTAACAA,0.179
20,CTATATAA,0.0499
21,ATACTGAG,0.255
22,AAGCTGAG,-0.00374
23,CTAGGGTC,0.188
24,AATGGAAC,0.108
25,AGGCCGCC,-0.0684

row,Sequence,PBM E-score
1,ATAAGAAT,0.135
2,AAATCCAC,0.082
3,ACGTCTTG,-0.0332
4,CGAATCAC,0.117
5,CGCCCTAA,-0.171
6,CATATTAG,0.124
7,ATCTATGG,-0.0899
8,CGGCTTGA,-0.0482
9,AGTGCTAG,-0.0309
10,ATTTACTG,0.107
11,GATTATAC,0.235
12,CCACTGTA,0.064
13,CTTCGCGA,0.0778
14,ATTTCCAC,0.255
15,TAGCATGA,0.149
16,CGCTTACG,-0.284
17,AACTATCG,0.0118
18,AATACAAC,0.185
19,CGAGATTA,0.252
20,AATGGCAC,-0.0263
21,ACCCTGCT,0.0589
22,CTCTGCTC,-0.0804
23,ATAAGAAA,0.101
24,CATTAAAA,0.252
25,ACTCAGGC,0.00622

row,Sequence,PBM E-score
1,AGGACTAA,-0.0768
2,AGATCTAC,0.00881
3,ATCTCATC,0.0993
4,ATCGATAC,0.133
5,GGGGTCCA,0.27
6,TCCAGCAA,-0.151
7,GCCCTCAC,-0.177
8,GTCCCTCA,0.0343
9,AAGACAAG,-0.0376
10,ATATCTCA,0.238
11,ACTCGCGC,0.0455
12,ATTTCGCA,0.274
13,CGCGCAGA,0.232
14,ATGAGGTC,-0.142
15,AGCGATCC,-0.129
16,GAAATGAC,0.249
17,TATCCTGA,0.202
18,GGGCCCAA,0.244
19,CGTCGGTC,0.00408
20,ATTGAGAC,0.0341
21,CATCTCAA,-0.0442
22,AAATATTA,0.247
23,GCCGCGCC,-0.0901
24,TGCAACAA,0.00649
25,GGGCCCCC,-0.279

row,Sequence,PBM E-score
1,CCCGACAA,0.261
2,AATGGAAG,0.0112
3,TGCCCACA,-0.0506
4,AGTGAGGC,-0.0681
5,ATGGCCTC,-0.0922
6,CGAGCTAC,0.124
7,CTATTATA,0.0933
8,GGGACAAA,0.11
9,CCCTGAAA,0.305
10,GATACCTA,0.256
11,ATTGATAA,0.0942
12,CAGGACTG,-0.241
13,ATTGTTTC,0.256
14,TCAGGGAA,0.0408
15,ATATCGCA,-0.0927
16,TAATATAA,0.302
17,CACAGGGA,0.139
18,AGCGAACA,0.0707
19,AAACAGTG,0.167
20,GGTATTTA,0.0832
21,ATTTATTA,0.273
22,AGCAGACT,-0.138
23,TAACGTCA,0.0193
24,ATCCCCAC,0.247
25,ATGTGCAC,0.0387

row,Sequence,PBM E-score
1,CAAGGGTC,0.376
2,CGCGCGCA,0.296
3,GATGAAAA,0.0467
4,GAACTAGA,0.0203
5,CCCGACCG,-0.0769
6,AATCATAG,0.235
7,CCGAATTA,-0.00177
8,CTCGGTCA,-0.0604
9,CGGAGATA,0.0572
10,CGCATGCC,0.145
11,AAATAATT,0.243
12,AGCTATGG,-0.0356
13,GCTCGAGC,0.24
14,AAATGCGG,0.0989
15,AGGTCCAA,-0.0549
16,TATCCGGA,0.112
17,CTGCACCA,-0.0673
18,ACTTCCTG,0.0859
19,TAATATTA,0.322
20,CTGGTTCC,0.158
21,CTATCTCA,0.0251
22,AATATAGC,0.0275
23,AAGGGACA,0.137
24,AAAGCGCA,0.012
25,AACGAAAT,0.251

row,Sequence,PBM E-score
1,AACAGGGG,0.105
2,GCCCACCC,0.184
3,CGTTGCAA,0.0314
4,CGGGCCCC,0.119
5,CTTCGTCC,-0.114
6,GGAAATCA,-0.049
7,CATTAGTA,0.112
8,GGCAGAAC,0.088
9,ATTATGAC,-0.0447
10,GGTCTCGA,0.0782
11,GCCCCTGA,0.292
12,GGTCTTGA,-0.0327
13,TCCTATAA,-0.0317
14,AACCTGAA,-0.178
15,ATGGGTTA,0.0918
16,CTGCGATC,0.0398
17,AAGGTTTG,0.0916
18,ATTATTCG,0.295
19,AAAGGAAA,0.0754
20,ACACTTCA,0.103
21,CGGGATGC,-0.163
22,GTCATTAA,0.25
23,ATATAACG,0.243
24,CAGGGACC,0.4
25,CTCCCTGA,0.0641

row,Sequence,PBM E-score
1,AGCTAGCA,-0.191
2,AATCCTGC,-0.00651
3,ATAGGACA,-0.118
4,GCTAGCAA,-0.0969
5,AGAAGCCC,-0.0779
6,CAATCGCC,0.00157
7,AGATTACG,0.121
8,AAAGCTTG,0.00751
9,CCTGACTA,0.172
10,AGGACCTA,0.114
11,ACGGAAAA,0.0488
12,AGCTCTGG,-0.136
13,CGATATAA,0.244
14,CTACTGAA,0.029
15,TAGCGTGA,0.0132
16,ATCATCAG,0.0405
17,AAGATACA,0.171
18,GAAAAGTC,-0.0781
19,CACACCAA,0.063
20,ATTATTAA,0.238
21,AGCCAAAC,0.121
22,AATATAAT,0.0957
23,GTAGAGTA,-0.0442
24,ACCCTGCC,0.0806
25,GGGCTGCA,0.0573
